PubChem BioAssay (EPA / NIEHS)
Several values for one entry are separate records, joined by “and”; a condition that tells them apart may be missing. Identical values can stand only once. Activity calls are given as the source filed them. Rule for the calls: active = hit-call score of the fitted dose curve at least 0.9, where 1 is the maximum; inactive = score below 0.9.

assay: CCTE_Shafer_MEA_acute_per_burst_spike_number_mean: CCTE's Neural Acute Assay for Average Number of Spikes Per Burst, Shafer Lab (AID 2284015);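 note: hits are decreases in mean spikes per burst versus baseline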
Description: CCTE_Shafer_MEA_acute assay is conducted using Axion Biosystems 48 well microelectrode array (MEA) plates and Maestro recording system. Each well of the MEA plate contains a grid of 16 microelectrodes embedded in the culture surface. Electrically active cells, such as neurons, can be cultured over the electrodes, and electrical activity in these cells can be recorded extracellularly. The spontaneous firing of neurons is captured from each electrode on a microsecond timescale providing both temporally and spatially precise data. […] The CCTE_Shafer_MEA_acute assay uses primary cultures of rat cortical neurons. As these cultures mature over time, neural networks develop functional activity and form cohesive networks in which electrical activity can be highly coordinated. Baseline 40-minute recordings are made on days post-plating 13 or 15, followed by a secondary 40-minute recording after chemical exposure.CCTE_Shafer_MEA_acute_per_burst_spike_number_mean is a component of the CCTE_Shafer_MEA_acute assay. It measures the average number of spikes (action potential firings) in a single-electrode burst (temporally-clustered group of spikes) during a recording in a microelectrode array (MEA) using Axion Biosystems Maestro 768 channel amplifier with the AxIS adaptive spike detector. The recordings before and after chemical treatment are used to calculate a percent change in the mean number of spikes per burst in each well.Data from the assay component CCTE_Shafer_MEA_acute_per_burst_spike_number_mean was analyzed into 1 assay endpoint. This assay endpoint, CCTE_Shafer_MEA_acute_per_burst_spike_number_mean, was analyzed in the negative analysis fitting direction relative to DMSO as the negative control and baseline of activity. Using a type of functional reporter, gain or loss-of-signal activity can be used to understand electrical activity.
Spontaneous activity in the cortical cultures was recorded using an Axion Biosystems Maestro 768 channel amplifier and Axion Integrated Studios (AxIS) v1.8 (or later) software. The amplifier recorded from all channels simultaneously (gain = 1200 x; sampling rate = 12.5 kHz/channel): raw signals were filtered with a Butterworth band-pass filter (300-5000 Hz), which filters out slower local field potentials leaving only fast potentials, i.e., "spikes", arising from extracellular currents associated with action potentials (Pine 2006; Wheeler and Nam 2011). On-line spike detection of filtered signals was conducted with the AxIS adaptive spike detector, using a threshold of 8x the root mean squared (rms) noise on each channel. Any electrodes with rms noise levels greater than 5 uV were grounded (e.g., no data were recorded). Once grounded, an electrode was grounded for the duration of the experiment. All recordings were conducted at 37 C. Wells were deemed usable if on the day of the exposure >/= 10 electrodes were active (defined as >/= 5 spikes/min). On DIV 13 or 15, a minimum of three wells from one cortical culture preparation were treated with each compound (0.03-40 uM). Prior to recording baseline activity, each mwMEA plate was placed in the Maestro at 37 C and allowed to sit for 20 min while firing rates stabilized. Baseline activity (40 min) was recorded before the addition of each compound. An additional 40 min of spontaneous activity was recorded in the presence of each compound. Changes in network parameters relative to baseline were assessed following compound treatment.

| SMILES | outcome | AC50 |
| --- | --- | --- |
| CCN(CC)N=O | inactive | – |
| CC(C)(C)C(O)(CCc1ccc(Cl)cc1)Cn1cncn1 (stereo not given) | inactive | – |
| CC(C)(O)c1cnn2c(-c3ccc(F)c(-c4c(F)cccc4C#N)c3)cnc2n1 | inactive | – |
| CC(C)COC(=O)c1ccccc1C(=O)OCC(C)C | – | 6.45 µM (active) |
| CCCCCCCCn1sccc1=O | inactive | – |
| Clc1ccc(C(c2ccc(Cl)cc2)C(Cl)(Cl)Cl)cc1 | inactive | – |
| O=C(Oc1ccc(Br)cc1)N1CCN2CCC1CC2 | inactive | – |
| Clc1ccc(C(c2ccc(Cl)cc2)C(Cl)Cl)cc1 | inactive | – |
| O=[N+]([O-])C(Br)(CO)CO | – | 20 µM (active) |
| [Cl-].[Cl-].[Hg+2] | inactive | – |
| CCN(CC)CCO | inactive | – |
| CCCCCOC(=O)c1ccccc1C(=O)OCCCCC | – | 4.26 µM (active) |
| COC(=O)Nc1nc2ccccc2[nH]1 | inactive | – |
| O=P(OCCCl)(OCCCl)OCCCl | inactive | – |
| N#CC(Br)Br | inactive | – |
| ClCCOCCCl | inactive | – |
| Cc1ccc(N)c(N)c1 | inactive | – |
| O=C(N[C@H](c1ccccc1)[C@@H]1CN2CCC1CC2)c1c(Cl)ccc(C(F)(F)F)c1Cl | inactive | – |
| c1ccc(NNc2ccccc2)cc1 | – | 20 µM (active) |
| ClC1=C(Cl)[C@]2(Cl)[C@H]3[C@H]([C@@H]4C=C[C@H]3C4)[C@@]1(Cl)C2(Cl)Cl | inactive | – |
| CCC[CH2][Sn]([Cl])([CH2]CCC)[CH2]CCC | – | 198 nM (active) and 150 nM (active) |
| CCCCOC(=O)c1ccccc1C(=O)OCc1ccccc1 | – | 5 µM (active) |
| Cc1cc(N=Nc2ccccc2C)ccc1N | – | 20 µM (active) |
| CC(C)(OOC(C)(C)c1ccccc1)c1ccccc1 | inactive | – |
| ClC1=C(Cl)C2(Cl)C3C(Cl)C=CC3C1(Cl)C2(Cl)Cl (stereo not given) | – | 4.15 µM (active) |
| O=[N+]([O-])c1ccc(Oc2ccc(Cl)cc2Cl)cc1 | inactive | – |
| CCC(C)c1ccc(O)cc1 (stereo not given) | – | 32 µM (active) |
| C[N+](C)(C)CC1CO1 (stereo not given) | inactive | – |
| c1ccc(N=Nc2ccccc2)cc1 | inactive | – |
| O=Cc1ccco1 | inactive | – |
